# Source: ChEMBL document CHEMBL3988442, “University of Dundee, Small-Polar-MMV Screening Library” (2021)
# In all, about 48,000 compounds went through this assay and about 13,000 (27%) showed an effect of 50% or more. The list shows a part of the results.
# Tested on: Wolbachia pipientis
# Assay: Anti-Wolbachia Cell-Based Screen
# Format: functional
# Design: scale not given: in the data most compounds retested in dose-response had high values
# Settings: 5 µM
row,Structure (SMILES),Percent Effect
1,CS(=O)(=O)Cc1ccc(Cl)cc1NCc1cccc(F)c1F,-9.935%
2,O=C(c1ncn2c1CNS(=O)(=O)c1ccccc1-2)N1CCOCC1,-11.97%
3,CCCNC(=O)N1CCc2ccc(S(=O)(=O)N3CCN(C)CC3)cc2C1,-8.252%
4,COc1cccc2ccc(CN3CCN(c4ncccn4)CC3)nc12,-3.273%
5,CCN(C)C(=O)c1cc(-c2ccn(C(C)C)n2)n2ccccc12,6.69%
6,COCc1noc(-c2ccc(N(C)Cc3nccs3)nc2)n1,22.14%
7,CC(C)c1ccc(CN2CCN(C(=O)c3cc(C4CC4)[nH]n3)CC2)cc1,100.6%
8,Cn1cccc1C(=O)NCc1cnc2n1CCN(c1ccccn1)C2,-1.189%
9,O=C(NCCN1CCCCC1)c1nc2ccccc2c(=O)[nH]1,8.44%
10,O=C(c1cccc(Cn2ccnc2)c1)N1CCCC(n2ccnc2)C1 (configuration not stated),0.5166%
11,Cc1cc2nc(CO[C@H]3CN(C(=O)C4CC4)C[C@H]3F)[nH]c2cc1C,14.86%
12,Cc1cc(C(=O)N2CCCC3(CCCN3Cc3cccnc3)C2)[nH]n1 (configuration not stated),0.008691%
13,Cn1cc2ncn(CCCOc3cccnc3)c(=O)c2n1,-2.569%
14,CC(=O)N1CCN(CCNc2snc(Cl)c2C#N)CC1,4.799%
15,Cc1ncncc1C(=O)N1CCCC(c2[nH]ncc2S(C)(=O)=O)C1 (configuration not stated),130.2%
16,Cn1cc(CN2CCC(CCC(=O)NCc3ccc(F)cc3)CC2)cn1,-6.777%
17,Nc1nccc(N2CCC(Cc3ccccc3Cl)(C(=O)O)CC2)n1,-23.92%
18,CN(C)C(=O)CN1CCCC1c1nccnc1Nc1ccccn1 (configuration not stated),99.96%
19,CS(=O)(=O)Nc1cccc(CNC(=O)CCC(=O)c2cccs2)c1,1.298%
20,Cn1ccnc1CN1C[C@H](N2CCOCC2)[C@@H]2OCCC[C@@H]21.O=C(O)C(F)(F)F.O=C(O)C(F)(F)F.O=C(O)C(F)(F)F,-9.409%
21,COC(=O)c1ccc(N2CCN(C(=O)C(C)C)C(C)C2)cc1 (configuration not stated),1.031%
22,CC1CN(c2ccc(CNC(=O)NCCO)cn2)CCO1 (configuration not stated),-1.494%

row,Structure (SMILES),Percent Effect
1,Oc1ccccc1-c1cc(-c2nc(C3CC3)n[nH]2)[nH]n1,-8.043%
2,O=C(Cc1ccc2c(c1)OCCO2)N1CCCC(n2cccn2)C1 (configuration not stated),7.45%
3,O=C1CN(Cc2ccc(-c3ccccc3C(=O)O)cc2)CCN1,3.495%
4,COCCN(C)CCN1CC2(CCN(C3CCSC3)CC2)OC1=O (configuration not stated),-12.17%
5,Cc1noc(C)c1CCCNC(=O)Nc1ccc2c(c1)CC(=O)N2,-4.957%
6,COC(=O)CCCn1ccnc1-c1ccccc1,2.023%
7,Cn1cc(C(=O)Nc2ccc(CC(=O)NCC(F)(F)F)cc2)nn1,-7.927%
8,Cc1cccc(OCCCNC(=O)Cn2ccc(C)cc2=O)c1,90.13%
9,CN(Cc1ccco1)Cc1cncc2c1CCN(S(C)(=O)=O)C2.Cl.Cl,114%
10,CC(=O)N1CCN(C(=O)CCOc2ccc(C(C)C)cc2)CC1,-11.35%
11,CCOc1ccc(Cl)c(C(=O)N2CCN(CCO)CC2)n1,-4.151%
12,COc1cc(C(=O)NS(=O)(=O)c2ccc(C#N)cc2)ccc1C,127.1%
13,CN(c1ccncn1)C1CC2(CCN(C(=O)c3cncs3)C2)C1 (configuration not stated),101.7%
14,Cl.N#Cc1cnc2ccccc2c1N1CCN(CCC(=O)O)CC1,-4.307%
15,Cc1ccc(=O)n(CC2(O)CCN(Cc3ccsc3)CC2)n1,-12.71%
16,N#Cc1cc(C#N)c(SCCC(=O)Nc2ccc(F)cc2)nc1N,-13.62%
17,COc1ccc([C@@H](C)n2ccnc2-c2cc3n(n2)CCCNC3)cc1,-13.97%
18,COCCOc1ccccc1C(=O)NCCN(C)C(C)C,86.22%
19,CCN(CC)CCNCC1CCOC(C)(C)C1 (configuration not stated),101.9%
20,Cc1cc(NC(=O)CSc2nc(=O)ccn2C(C)C)no1,-5.923%
21,CCC(C)c1noc(C2CCN(C(=O)c3cccs3)CC2)n1 (configuration not stated),-5.715%
22,COc1cc(OC)c2c(=O)oc(CC(O)CC(C)=O)cc2c1 (configuration not stated),8.997%

row,Structure (SMILES),Percent Effect
1,Cn1cnnc1CN1CCC2(CCCN(C3CCCC3)C2=O)C1 (configuration not stated),103.4%
2,O=C(c1ncn2c1CNS(=O)(=O)c1ccccc1-2)N1CCCCC1,-12.5%
3,O=C(O)C(F)(F)F.O=S(=O)(C1CC1)N1CCC2(CCN(Cc3nccs3)CC2)CC1,-4.722%
4,COc1cc2ccccc2cc1C(=O)N1CCCC(c2nncn2C)C1 (configuration not stated),138.9%
5,CC1=Nc2c(c(=O)[nH]n2C2CCCCC2)C(c2ccc(C(=O)O)cc2)S1 (configuration not stated),110.1%
6,CNC(=O)C1CCN(CC(=O)Nc2cc(C(C)C)no2)CC1,108.1%
7,OC1(CNCCc2nc3c(s2)CCCC3)CCNC1 (configuration not stated),87.02%
8,CCOCC1CC2(CCN(C(=O)C3CC=CC3)CC2)CO1 (configuration not stated),-13.65%
9,Cc1nc(NC(=O)c2c(-n3cnnn3)sc3c2CCC3)sc1C,89.24%
10,O=C(NCCNC1CCN(c2nccs2)CC1)c1cccs1,-5.805%
11,Cc1cc(NC(=O)NCc2ccc(C)s2)no1,3.366%
12,CN(Cc1ccsc1)C(=O)COC(=O)c1cc(Cl)c[nH]1,107.8%
13,CC(=O)Nc1nc(C2CCN(C(=O)c3cncs3)CC2)cs1,107.2%
14,CC(=O)c1cc(CN2CCCCC2c2nc3cc(F)ccc3[nH]2)cs1 (configuration not stated),-8.075%
15,CC(NC(N)=O)C(=O)NCc1ccnc(Oc2ccc(F)cc2)c1 (configuration not stated),-14.04%
16,CS(=O)(=O)N1CCc2[nH]cnc2C12CCN(C1CCOCC1)CC2,0.6109%
17,CC(C)C(C(=O)NC1CC1)n1cnc2cc(F)c(F)cc21 (configuration not stated),15.81%
18,Cc1ccc(-c2ncc(C(=O)N3CCCN4CCC[C@H]4C3)c(O)n2)cc1,-8.702%
19,O=C(c1n[nH]cc1Cl)N1CCOC(Cc2cccc(C(F)(F)F)c2)C1 (configuration not stated),16.6%
20,CCc1csc(CNc2cc(C)nc(-c3cccnc3)n2)n1,113.3%
21,CC(C)CN1CCCC1c1cc[nH]n1 (configuration not stated),114.8%
22,CC(CN(C)C)Nc1nc(O)cc(Cc2ccccc2F)n1 (configuration not stated),94.63%

row,Structure (SMILES),Percent Effect
1,CCn1ncc2c1C(COCC1CC1)N(Cc1cnn(C)c1)CC2.O=C(O)C(F)(F)F.O=C(O)C(F)(F)F.O=C(O)C(F)(F)F (configuration not stated),-14.36%
2,CCn1c(CNC(=O)c2ccc(N(C)C)nc2)nc2ccccc21,8.635%
3,C[C@H]1CN(c2ccccn2)C[C@@]12CCN(Cc1cccnc1)C2=O.O=C(O)C(F)(F)F.O=C(O)C(F)(F)F,111.4%
4,CSCCN1CCC(NC(=O)c2cccc(C3CCCNC3)c2)CC1 (configuration not stated),92.44%
5,CC(C)c1nc(C2CCCN2CC(=O)Nc2nncs2)no1 (configuration not stated),-0.6487%
6,O=C(NCc1cccnc1)C1CC(=O)N(CC2CC2)C1 (configuration not stated),7.078%
7,Cc1cc(C)n(CCCNC(=O)C(C)NC(=O)CC2CCCCC2)n1 (configuration not stated),122.8%
8,Cc1cccc(CN2CCS(=O)(=O)[C@@H]3CCN(S(C)(=O)=O)CC[C@@H]32)n1.O=C(O)C(F)(F)F,-6.526%
9,COC(=O)CN1Cc2cc3c(cc2NCCC1=O)OCO3,87.85%
10,O=C(Cc1cn2ccsc2n1)N1CCCC(n2cncn2)C1 (configuration not stated),-11.33%
11,CN(Cc1ccccc1)C(=O)CS(=O)(=O)Cc1ccc(Cl)c(Cl)c1,-2.386%
12,CCNc1nnc(SCC(=O)N2CCN(Cc3ccc(Cl)s3)CC2)s1,-3.982%
13,COc1cccc2[nH]cc(CCNC(=O)N3CCCC3CO)c12 (configuration not stated),-6.356%
14,CCN(CC)C(=O)[C@@H]1C[C@H](NC(=O)c2ccn(C(C)(C)C)c2)CN1C,-2.667%
15,O=C(NCC(O)(c1cccs1)C1CC1)NC1CCCCC1 (configuration not stated),9.559%
16,NC(=O)NCC1CCCCN1C(=O)c1cc(F)cc(F)c1 (configuration not stated),94.01%
17,Cc1nnc(CN2CCN(C)C3(CCNC(=O)CC3)C2)s1 (configuration not stated),-6.186%
18,CCN(Cc1nc2c(cnn2C)c(=O)[nH]1)c1cccc(C)c1C,-14.78%
19,COCCC(=O)N(CCC#N)c1ccc2c(c1)OCCO2,95.73%
20,O=C(c1cccnc1)N1Cc2[nH]nc(COCCO)c2C1,-11.56%
21,Cn1nc(CNC(=O)c2ccc(Cl)cc2)c2c1CCOC2,-28.17%
22,O=C1CC[C@H]2CN(c3ncc(F)cn3)CC[C@H]2N1CCc1ccccn1,-8.563%

row,Structure (SMILES),Percent Effect
1,Cc1cc(C(=O)NCCC2CCN(C)CC2)ccc1N(C)S(C)(=O)=O,-18.47%
2,O=S1(=O)CCC(c2nnc(-c3cnc4onc(C5CC5)c4c3)o2)C1 (configuration not stated),-6.363%
3,CCN1CCN(C(=O)c2cnc3c(cnn3C3CCCC3)c2)CC1,83.11%
4,CC(C)N1CCN(C)CC1c1nnc2ccc(C(=O)N3CCCC3)cn12 (configuration not stated),-1.369%
5,Cc1cccc(CN2CCC(Cc3ccccc3F)CC2)n1,-1.449%
6,Cc1cc(-c2nccs2)nc(C2CCN(Cc3cccs3)CC2)n1,113.5%
7,Cc1ccc(-c2nc(CN3CCc4nn(C)c(=O)cc4C3)no2)cc1,-3.521%
8,O=C1COc2ccc(S(=O)(=O)N3CCOCC3)c3c2N1CCC3,16.87%
9,CC(C)Cn1cc(NC(=O)N2CCOC(c3ccccc3)C2)cn1 (configuration not stated),2.646%
10,Cc1noc([C@@]23CCO[C@@H]2CCN(C(=O)c2cc(C)[nH]c2C)C3)n1,12.25%
11,CNc1nc(C(=O)N2CCCN(c3ccnc(C)c3)CC2)cs1,103.6%
12,COc1ccc(C2=CCN(C(=O)C3CCS(=O)(=O)C3)CC2)cc1 (configuration not stated),136.7%
13,CCCn1cnnc1CNC(=O)C1COc2ccc(OC)cc2C1 (configuration not stated),-4.97%
14,O=C(NC1CC1)N1CCCC2(CCCCN2)C1.O=C(O)C(F)(F)F (configuration not stated),-8.648%
15,Cc1cc(-c2nn(C)c(Cl)c2CN2CCOCC2CC(=O)O)no1 (configuration not stated),1.04%
16,Cc1ccc(CN2C[C@H]3C[C@H](C(=O)NCc4cccnc4)[C@@H](C2)O3)o1,-11.22%
17,CC(C)Cc1noc(-c2ccc(NCc3noc(C(C)C)n3)nc2)n1,13.03%
18,Cn1c(=O)oc2cc(Nc3ncc(C#N)cc3Cl)ccc21,-1.67%
19,COc1ccc([C@@H]2CN(c3cc(OC)ncn3)C[C@H]2N(C)C)cc1,11.08%
